Results on 23 compounds are retold here after PubChem BioAssay (Tox21).

SMILES strings stand for the structures. Results filed as inconclusive are left out. Where a call stands in place of a potency, no number is given. Unmarked numbers belong to inactive results. Activity calls are given as the source filed them. Calls come from the whole dose curve; as a rule, active = well fitted activation curve with a large enough effect in the repeat runs; inconclusive = weak or mixed curves; inactive = no such curve, though single readings can be large or run the other way.
Potency is the fitted concentration of half-maximal effect.

In this assay the target is Nuclear receptor subfamily 1 group I member 2 (Homo sapiens) (UniProt O75469). Put plainly: Human pregnane X receptor (PXR) small molecule agonists, qHTS assay (AID 1346982). Note: nearly all actives have a fitted effect of over 35% in size. To be noted: PXR-Luc HepG2, CYP3A4 luciferase reporter, 24 h; series mostly up to 92.4 µM. The method, boiled down: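 After plating in 5% charcoal-stripped FBS and a 5 hr rest, PXR-Luc HepG2 cells received compounds in DMSO. Following 24 hr at 37 C, ONE-Glo was added and light output read.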
Sequence of Nuclear receptor subfamily 1 group I member 2 (Homo sapiens) (O75469 whole entry, looked up): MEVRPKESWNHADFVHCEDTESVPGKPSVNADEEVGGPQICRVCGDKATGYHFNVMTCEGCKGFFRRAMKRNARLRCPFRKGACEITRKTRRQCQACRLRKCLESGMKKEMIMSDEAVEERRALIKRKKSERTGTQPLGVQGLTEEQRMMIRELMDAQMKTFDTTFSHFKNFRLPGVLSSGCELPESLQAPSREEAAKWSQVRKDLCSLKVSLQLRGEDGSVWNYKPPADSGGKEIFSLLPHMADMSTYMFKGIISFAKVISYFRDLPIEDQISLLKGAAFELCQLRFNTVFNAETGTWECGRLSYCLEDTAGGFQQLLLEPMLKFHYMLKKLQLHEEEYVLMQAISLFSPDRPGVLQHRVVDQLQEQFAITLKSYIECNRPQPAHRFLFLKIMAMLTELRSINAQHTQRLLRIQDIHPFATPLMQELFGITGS
(In general: Quantitative high-throughput screening tests each substance at several concentrations.)
Turning to `CC(C)=CC(=O)O`, the Potency result is “inactive”. On the same count and under the same terms, the same measure for `O=C(O)c1ccccc1S`: “inactive”.

Take `CCCCc1ccc(N)cc1`: the Potency result is “inactive”. In the case of `CC(C)COC(=O)c1ccccc1O`, the Potency entry is “inactive”. On the same count and under the same terms, the same measure for `CCCCCCCCCCCCCCC`: “inactive”; for `O=[N+]([O-])c1ccc(CCO)cc1`: “inactive”; for `CCN(CC)S(=O)(=O)c1ccc(C(=O)O)cc1`: “inactive”. Turning to `Nc1ccn(C2CO[C@H](CO)O2)c(=O)n1` (stereo partly drawn), the Potency result is “inactive”. With `COC(C(=O)O)c1ccccc1` (stereo not drawn), the Potency entry was “inactive”. For the compound `CCCCCCC(CCCCCCCCCCC(=O)OCC(COC(C)=O)OC(C)=O)OC(C)=O` (stereo not drawn), the Potency entry was “inactive”. For `NCC[C@H](O)C(=O)N[C@@H]1C[C@H](N)[C@@H](O[C@H]2O[C@H](CN)[C@@H](O)[C@H](O)[C@H]2O)[C@H](O)[C@H]1O[C@H]1O[C@H](CO)[C@@H](O)[C@H](N)[C@H]1O`, the activation was -0.318% [at 0.349 µM]. Take `NC(=O)c1ncn([C@@H]2O[C@H](CO)[C@@H](O)[C@H]2O)c1N`: the Potency entry was “inactive”.

For `CCCc1ccccc1O`, the Potency entry is “inactive”. With `C=CCOCC(O)CS(=O)(=O)O` (stereo not drawn), the Potency entry was “inactive”. In the case of `NC(=O)CCCCC1CCSS1` (stereo not drawn), the Potency result is “inactive”. The same measure, in the same setting: the same measure for `CC(C)c1ccc2oc3nc(N)c(C(=O)O)cc3c(=O)c2c1`: 0.335 µM (active); for `Fc1ccccc1-c1ccccc1`: “inactive”. Same read-out and setting: the same measure for `CC(C)N1C(=O)c2ccccc2C1=O`: “inactive”; for `O=S(=O)(O)c1ccccc1O`: “inactive”. For the compound `COC(=O)CCCCCCCCC(=O)OC`, the Potency result was “inactive”. Regarding `c1ccc(CCCc2ccccn2)cc1`, the Potency is 34.4 µM (active). Still for that read-out and setting: the same measure for `O=C(O)c1ccc[n+]([O-])c1`: “inactive”; for `NS(=O)(=O)c1cc2c(cc1Cl)NC(CSCc1ccccc1)=NS2(=O)=O`: “inactive”.
